# Measured values from PubChem BioAssay.
# Values joined by “and” are separate entries in the source; they are usually repeats but may differ in a detail not shown here. Identical values can stand only once. Results filed as inconclusive are left out. For some assays here: Potency and affinity values are given separately. Active and inactive are the calls of the source. Unless noted, how the calls were made is not given here.
# Tests used:
# [1] = P. berghei load reduction in hepatocytes – cell-based, HepG2, luciferase luminescence, HepG2 viability, primary screen (AID 624349; in the data active means parasite load remaining mostly below about 12%, no sharp cut-off; inactive means mostly above about 10%;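 further: 100% = mean of DMSO negative control wells on the same plate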); details: P. berghei liver stage in HepG2, luciferase luminescence, concentration not given here; parasite load remaining: stronger effect = lower value; viability: measured here: HepG2 viability without parasites
# [2] = biological target: 6-phosphogluconate dehydrogenase, decarboxylating (Homo sapiens) (UniProt P52209); assay: inhibition of human phosphogluconate dehydrogenase – biochemical, recombinant enzyme, NADPH absorbance, primary screen (AID 1159550;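 active means at least 20% inhibition of 6-phosphogluconate dehydrogenase activity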); details: recombinant 6PGD, NADPH absorbance 341 nm; at 10 µM; stronger effect = higher value
# Sequence of 6-phosphogluconate dehydrogenase, decarboxylating (Homo sapiens) (P52209 whole entry, looked up): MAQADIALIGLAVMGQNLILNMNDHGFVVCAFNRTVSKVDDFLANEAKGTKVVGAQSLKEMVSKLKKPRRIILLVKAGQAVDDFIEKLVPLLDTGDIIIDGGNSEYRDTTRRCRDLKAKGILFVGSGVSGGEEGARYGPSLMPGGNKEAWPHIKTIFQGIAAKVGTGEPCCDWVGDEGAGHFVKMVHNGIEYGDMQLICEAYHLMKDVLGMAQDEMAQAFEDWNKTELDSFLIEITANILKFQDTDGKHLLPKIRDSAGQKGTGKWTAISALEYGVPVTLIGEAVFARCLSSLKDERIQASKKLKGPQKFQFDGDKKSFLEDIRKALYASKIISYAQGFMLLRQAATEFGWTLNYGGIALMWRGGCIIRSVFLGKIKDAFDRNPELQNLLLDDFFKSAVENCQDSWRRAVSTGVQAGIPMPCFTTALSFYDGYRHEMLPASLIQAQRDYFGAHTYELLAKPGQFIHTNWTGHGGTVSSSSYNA
# [3] = viability loss with induced miR-34 in A549 – imaging, A549 dox-inducible miR-34, nuclei and caspase counts, primary screen (AID 1347080;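 active means compounds whose cell count with miR-34 switched on is under 0.7 times the count with it off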); details: A549 miR-34 inducible, Hoechst nuclei count, 48 h
# [4] = MELAS cybrid and Rieske KO viability enhancers – cell-based, MELAS cybrids, Rieske KO mouse fibroblasts, CellTiter-Glo, primary screen (AID 1508586;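 active means mean z-score across replicates of 1.96 or higher in either the MELAS or the Rieske mutant cell line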;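 further: z relative to plate mean and SD of compound and empty wells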); details: low glucose
# [5] = biological target: NAD(+) hydrolase SARM1 (Homo sapiens) (UniProt Q6SZW1); assay: blocking NAD cleavage by SARM1 SAM-TIR – cell lysate, NAD-Glo luminescence (AID 1508614;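 active means compound whose remaining NAD level is above about 45 nM, limit read from the data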); details: SAM-TIR HEK293T lysate NADase, at 1 µM, stronger effect = higher value
# Sequence of NAD(+) hydrolase SARM1 (Homo sapiens) (Q6SZW1 whole entry, looked up, the tested form may be a part): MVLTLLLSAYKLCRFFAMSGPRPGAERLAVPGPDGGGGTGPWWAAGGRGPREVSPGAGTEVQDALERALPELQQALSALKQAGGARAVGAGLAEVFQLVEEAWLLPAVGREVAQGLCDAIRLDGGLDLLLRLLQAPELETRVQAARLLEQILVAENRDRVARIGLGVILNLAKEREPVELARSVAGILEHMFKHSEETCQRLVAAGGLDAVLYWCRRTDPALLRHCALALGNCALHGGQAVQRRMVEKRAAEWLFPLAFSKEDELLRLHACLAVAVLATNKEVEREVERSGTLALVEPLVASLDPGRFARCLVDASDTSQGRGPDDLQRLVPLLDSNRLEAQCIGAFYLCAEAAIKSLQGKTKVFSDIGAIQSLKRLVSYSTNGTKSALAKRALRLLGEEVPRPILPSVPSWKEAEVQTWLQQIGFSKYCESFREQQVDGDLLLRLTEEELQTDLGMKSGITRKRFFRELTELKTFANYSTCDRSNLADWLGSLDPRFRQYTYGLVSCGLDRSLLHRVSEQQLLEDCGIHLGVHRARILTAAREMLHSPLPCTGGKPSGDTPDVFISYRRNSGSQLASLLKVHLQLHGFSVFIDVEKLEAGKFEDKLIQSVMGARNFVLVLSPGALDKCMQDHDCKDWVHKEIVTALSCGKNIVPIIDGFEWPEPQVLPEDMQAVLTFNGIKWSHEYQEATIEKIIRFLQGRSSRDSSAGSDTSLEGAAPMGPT
# [6] = biological target: Mitogen-activated protein kinase 7 (Homo sapiens) (UniProt Q13164); assay: Gal4-ERK5 driven luciferase induction – cell-based, HTS, primary screen (AID 1508626;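 active means luciferase signal above three times the same-plate solvent-only control wells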;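 further: luciferase driven by Gal4-ERK5 fusion binding five Gal4 sites before minimal TATA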); details: HeLa Gal4-ERK5 transactivation, 18 h, at 5 µM, stronger effect = higher value
# Sequence of Mitogen-activated protein kinase 7 (Homo sapiens) (Q13164 whole entry, looked up, the tested form may be a part): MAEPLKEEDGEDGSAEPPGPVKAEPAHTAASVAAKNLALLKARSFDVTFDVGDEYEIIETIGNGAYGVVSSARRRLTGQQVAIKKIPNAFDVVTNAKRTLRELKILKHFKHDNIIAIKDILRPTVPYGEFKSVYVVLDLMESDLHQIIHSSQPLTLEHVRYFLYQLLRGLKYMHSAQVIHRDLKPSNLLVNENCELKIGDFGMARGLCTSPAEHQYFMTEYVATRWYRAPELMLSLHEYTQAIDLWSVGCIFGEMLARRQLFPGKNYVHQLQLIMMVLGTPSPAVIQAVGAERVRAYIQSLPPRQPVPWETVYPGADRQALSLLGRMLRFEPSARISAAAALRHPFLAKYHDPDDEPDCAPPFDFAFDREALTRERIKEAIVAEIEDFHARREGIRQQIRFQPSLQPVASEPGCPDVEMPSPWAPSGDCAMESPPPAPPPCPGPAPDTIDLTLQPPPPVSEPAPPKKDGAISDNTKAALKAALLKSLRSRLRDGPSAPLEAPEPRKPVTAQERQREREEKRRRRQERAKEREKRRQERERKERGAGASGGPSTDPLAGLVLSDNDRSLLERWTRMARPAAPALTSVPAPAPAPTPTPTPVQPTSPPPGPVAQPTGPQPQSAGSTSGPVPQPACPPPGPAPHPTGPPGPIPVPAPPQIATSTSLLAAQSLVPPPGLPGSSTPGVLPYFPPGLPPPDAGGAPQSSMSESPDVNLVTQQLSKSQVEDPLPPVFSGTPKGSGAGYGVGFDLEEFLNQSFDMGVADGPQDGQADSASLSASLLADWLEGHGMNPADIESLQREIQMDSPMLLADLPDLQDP
# [7] = galactose survival enhancers in mitochondrial complex I cybrids – cell-based, galactose medium, ATP luminescence, primary screen (AID 1645843;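 active means z-score of at least 1.8 in each of two replicates, scored against plate mean and spread of sample wells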;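 further: positive z means more ATP and so rescue of galactose-driven cybrid death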); details: complex I mutant cybrid cells, 72 h, stronger effect = higher value
# [8] = system: Aerobactin synthetase IucA (Klebsiella pneumoniae hvKP1); assay: IucA enzyme inhibition, primary screen, biochemical, Spectrum library (AID 1346200); details: malachite green pyrophosphate, A620, at 8 µM, stronger effect = lower value;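 further: 100% = wells without compound and 0% = wells lacking enzyme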
# [9] = blockers of polyQ-driven CASP3 activation – cell-based (AID 1583); details: polyglutamine-induced caspase-3 activation, cell assay; stronger effect = higher value;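 tested at 10 µM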
# [10] = yeast 75Q aggregation reduction – 75Q-TubU reporter (AID 1593); details: Yeast 75Q polyglutamine aggregation reporter
# [11] = restoration of touch response, mutant HTT neurons – whole organism, C. elegans mechanosensory neurons, N-terminal huntingtin (AID 1599); details: C. elegans polyQ-huntingtin mechanosensory neurons, stronger effect = higher value
# [12] = blockers of cytochrome c efflux from mitochondria – biochemical, purified mitochondria (AID 1603); details: stronger effect = lower value;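 further: mouse liver mitochondria challenged with calcium chloride; signal normalized to the plate average as 100%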
# [13] = polyglutamine aggregate formation blockers (AID 1604); details: polyglutamine-induced protein aggregation inhibition assay; stronger effect = higher value; tested at 2.5 µM
# [14] = glutamate transport activators, MN-1 cells, MN-1 cell line (AID 1612); details: MN-1 motor neuron cells, stronger effect = higher value;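 further: tested at 1 µM final; 0% = mean of DMSO vehicle wells on each plate; positive means more glutamate uptake than control and negative means less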
# [15] = 75Q-TubH aggregate inhibition, S. cerevisiae, yeast (AID 1616); details: S. cerevisiae 75Q-TubH polyglutamine aggregation suppression; stronger effect = higher value
# [16] = blockers of MitoPT in mitochondria (AID 1580); details: isolated mitochondria, permeability transition inhibition
# [17] = blockers of biotin-polyQ monomer incorporation into aggregates – biochemical, solid-phase synthetic aggregates, QA3 (AID 1585); details: polyQ aggregate elongation; EC50: measured here: elongation inhibition potency; inhibition: at 100 µM, stronger effect = higher value
# [18] = turbidity assay for polyglutamine aggregation inhibitors, qthio, 25 µM (AID 1588); details: at 25 µM, stronger effect = lower value
# [19] = compounds altering viability of human ES cells (AID 493140); details: human embryonic stem cell survival screen; stronger effect = higher value;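 further: cells exposed to compounds for four days before counting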
# [20] = viability loss in pontine glioma line – cell-based, SU-DIPG-XVII, MIPE5.0, CellTiter-Glo, qHTS, dose response (AID 1347060; cut-off not given, nearly all actives have AC50 up to about 26 µM;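 further: cells exposed to compound for 48 hours before viability readout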); details: CellTiter-Glo ATP luminescence
# [21] = viability loss in pontine glioma line – cell-based, SU-DIPG-XIII, MIPE5.0, CellTiter-Glo, qHTS, dose response (AID 1347064; cut-off not given, nearly all actives have AC50 up to about 23 µM;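 further: cells exposed to compound for 48 hours before the viability read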); details: CellTiter-Glo ATP luminescence
# [22] = viability loss in pontine glioma line – cell-based, SU-DIPG-XXV, MIPE5.0, CellTiter-Glo, qHTS, dose response (AID 1347065; cut-off not given, nearly all actives have AC50 up to about 26 µM;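 further: cells exposed to compound for 48 hours before ATP readout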); details: CellTiter-Glo ATP luminescence
# [23] = JHH-DIPG-1 glioma cell viability, MIPE5.0 library, CellTiter-Glo luminescence, qHTS (AID 1347067; cut-off not given, nearly all actives have AC50 up to about 26 µM;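 further: cells exposed to compound for 48 hours before readout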); details: JHH-DIPG-1 glioma viability, CellTiter-Glo ATP luminescence
# [24] = growth inhibition of DIPG cells – cell-based, MIPE5.0 library, qHTS (AID 1347068; cut-off not given, nearly all actives have IC50 up to about 30 µM;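 further: cells exposed to compound for 48 hours before viability readout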); details: SU-DIPG-XXV viability
# [25] = measured here: relative caspase fold change +Dox/-Dox
# [26] = measured here: total cells with miR-34 induction, stronger effect = lower value
# [27] = measured here: total cells without miR-34 induction
# [28] = MELAS cybrid survival, CellTiter-Glo 48 h, stronger effect = higher value
# [29] = Rieske KO mouse fibroblast survival, CellTiter-Glo 72 h
smiles,measurement,setting,value
C#C[C@]1(O)CC[C@H]2[C@@H]3CCC4=CC(=O)CC[C@]4(C)[C@H]3CC[C@@]21C,parasite load remaining,[1],27.4% (inactive) and 14.2% (inactive)
same,viability,[1],48.6% and 66.5%
same,inhibition,[2],7.17% (inactive)
same,fold change,[3]; stronger effect = lower value,0.927 (inactive) and 0.887 (inactive)
same,fold change,[3]; [25],1.32 and 1.63
same,cell count,[3]; [26],8580 and 9180
same,cell count,[3]; [27],9250 and 10300
same,z-score,[4]; [28],-0.171 (inactive) and 0.217 (inactive)
same,z-score,[4]; [29],-0.0237 and 0.861
same,remaining NAD,[5],10 nM (inactive)
same,luciferase signal,[6],68 AU (inactive)
same,z-score,[7],0.355 (inactive)
C[C@@H]1C(=O)O[C@H]2[C@H]1CC[C@@]1(C)C=CC(=O)[C@@]3(C)O[C@@]213,inhibition,[2],-5.96% (inactive)
same,activity remaining,[8],112% (inactive)
same,luciferase signal,[6],108 AU (inactive)
CC[C@@]1(O)C[C@H](O[C@H]2C[C@H](N(C)C)[C@H](O)[C@H](C)O2)c2c(cc3c(c2O)C(=O)c2c(O)cccc2C3=O)[C@H]1C(=O)OC,inhibition,[9],61.1%
same,score,[10],0.65
same,rescue above control,[11],1.11
same,cytochrome c release ratio,[12],3.13
same,inhibition of aggregation,[13],90.8%
same,glutamate uptake change,[14],-25.9%
same,aggregation suppression score,[15],0.115
same,parasite load remaining,[1],0.915% (inactive)
same,viability,[1],15.1%
same,inhibition,[2],-8.44% (inactive)
same,activity remaining,[8],107% (inactive)
same,luciferase signal,[6],5360 AU (active)
O=C(O)c1ccccc1-c1c2cc(Br)c(=O)cc-2oc2[c]([Hg])c(O)c(Br)cc12,EC50,[16],10000 nM (active)
same,inhibition,[9],39.1%
same,EC50,[17],38000 nM
same,inhibition,[17],61.6% (active)
same,aggregation (% of control),[18],41.9% (active)
same,score,[10],0.07
same,rescue above control,[11],0
same,cytochrome c release ratio,[12],1.39
same,inhibition of aggregation,[13],57.7%
same,glutamate uptake change,[14],-7.36%
same,aggregation suppression score,[15],0.0281
same,survival,[19],18.6 (inactive)
same,parasite load remaining,[1],62.4% (inactive) and 40.3% (inactive)
same,viability,[1],57.8% and 97.8%
same,inhibition,[2],2.12% (inactive)
same,activity remaining,[8],-1.02% (active)
same,fold change,[3]; stronger effect = lower value,0.908 (inactive)
same,fold change,[3]; [25],2.08
same,cell count,[3]; [26],11900
same,cell count,[3]; [27],13100
same,remaining NAD,[5],56 nM (active)
same,luciferase signal,[6],52 AU (inactive)
COc1ccc([C@H]2Oc3c(I)c(OC)cc(OC)c3C[C@@H]2O)cc1OC,inhibition,[2],14.5% (inactive)
same,activity remaining,[8],103% (inactive)
same,luciferase signal,[6],44 AU (inactive)
CCCN(CCC)c1c([N+](=O)[O-])cc(C(F)(F)F)cc1[N+](=O)[O-],inhibition,[2],-18.5% (inactive)
same,activity remaining,[8],95.7% (inactive)
same,luciferase signal,[6],72 AU (inactive)
COc1ccc2c(c1)[C@]13CCCC[C@@H]1[C@H](C2)N(C)CC3,inhibition,[2],2.05% (inactive)
same,fold change,[3]; stronger effect = lower value,0.873 (inactive) and 0.843 (inactive) and 0.893 (inactive)
same,fold change,[3]; [25],2.02 and 0.727 and 1.27
same,cell count,[3]; [26],9020 and 10500 and 9760
same,cell count,[3]; [27],10300 and 12400 and 10900
same,z-score,[4]; [28],0.326 (inactive) and 0.234 (inactive)
same,z-score,[4]; [29],0.302 and -0.256
same,remaining NAD,[5],10 nM (inactive)
same,luciferase signal,[6],28 AU (inactive)
same,z-score,[7],-0.13 (inactive)
CC(C)[C@]12O[C@H]1[C@@H]1O[C@@]13[C@@]1(C)CCC4=C(COC4=O)[C@@H]1C[C@@H]1O[C@@]13C2=O,inhibition,[2],3.27% (inactive)
same,AC50,[20],295 nM (active)
same,AC50,[21],263 nM (active)
same,AC50,[22],372 nM (active)
same,AC50,[23],132 nM (active)
same,IC50,[24],372 nM (active)
CNNC,inhibition,[2],-3.38% (inactive)
same,activity remaining,[8],86.5% (inactive)
same,luciferase signal,[6],32 AU (inactive)
CCC(C)C(=O)O[C@@H]1C[C@@]2(C)[C@H](c3ccoc3)OC(=O)CC23OC2(C)O[C@]14[C@]1(C)[C@@H](CC(=O)OC)C5(C)CC1(O)[C@](O)(C5OC(=O)C1(C)OC1C)[C@@H](OC(C)=O)[C@]34O2 (some centres not stated),inhibition,[2],-16.5% (inactive)
same,activity remaining,[8],103% (inactive)
same,luciferase signal,[6],12 AU (inactive)
